{"source": "PubChem BioAssay AID1053133", "about": "(Broad Institute, 2014)", "note": "The whole screen tested about 89,000 compounds, of which about 10 (0.01%) were called active. Not shown: some 10% with an inconclusive outcome. Cut-off read from the data, not from the text of the source: active = activity change below about -37% (passing the limit was not always enough); inconclusive = no clear call, values can overlap the other calls; tested in A549 cells. These entries were drawn from the full list.", "data": [{"assay": "blocks a specific stage of Vaccinia orthopoxvirus infection, primary screen, cell-based, single point (AID 1053133)", "details": "Vaccinia-infected cells, mCherry/Venus stage reporter fluorescence, stronger effect = lower value, concentration not given here; activity change (Venus): measured here: Venus reporter, other viral stage", "units": {"activity change (Venus)": "%"}, "values": [{"smiles": "O=C(C[C@H]1C=C[C@@H](NS(=O)(=O)c2ccc(F)cc2)[C@@H](CO)O1)NC1CCC1", "activity change (Venus)": 1.04, "activity change (mCherry)": "-4.64% (inactive)"}, {"smiles": "COc1ccc2c3c(n(C)c2c1)[C@@H](CO)NCC31CCN(CC2CC2)CC1", "activity change (Venus)": -18.9, "activity change (mCherry)": "-27.4% (inactive)"}, {"smiles": "O=C([C@@H]1[C@@H](CO)[C@@H]2Cn3c(ccc(C4=CCCC4)c3=O)[C@H]1N2C(=O)c1ccncc1)N1CCCCC1", "activity change (Venus)": 16.9, "activity change (mCherry)": "10.1% (inactive)"}, {"smiles": "C[C@@H]1CCCCO[C@H](CN(C)S(=O)(=O)c2cccs2)[C@H](C)CN([C@@H](C)CO)C(=O)c2cc(NC(=O)Nc3ccc4c(c3)OCO4)ccc2O1", "activity change (Venus)": 8.44, "activity change (mCherry)": "9.35% (inactive)"}, {"smiles": "COCC(=O)N1CC2(CN(C(=O)c3cccnc3)C2)c2c([nH]c3cc(OC)ccc23)[C@H]1CO", "activity change (Venus)": -0.352, "activity change (mCherry)": "2.73% (inactive)"}, {"smiles": "Cc1ccccc1S(=O)(=O)N[C@@H]1CC[C@H](CCn2cc(-c3ccc(F)cc3)nn2)O[C@@H]1CO", "activity change (Venus)": -24.8, "activity change (mCherry)": "-28.1% (inactive)"}, {"smiles": "CO[C@@H]1CC[C@@H]2CCOc3c(C#N)cccc3C(=O)N(C)C[C@H](C)C(=O)N(C)C[C@H]1O2", "activity change (Venus)": 8.81, "activity change (mCherry)": "14.4% (inactive)"}, {"smiles": "C[C@@H]1CN([C@@H](C)CO)C(=O)c2cc(NC(=O)Cc3ccccc3)ccc2O[C@@H](C)CCCCO[C@H]1CN(C)C(=O)Nc1cccc2ccccc12", "activity change (Venus)": 18.5, "activity change (mCherry)": "21.9% (inactive)"}, {"smiles": "CN(C)CCCNC(=O)C[C@H]1CC[C@H]2[C@@H](COC[C@H](O)CN2CC2CCCCC2)O1", "activity change (Venus)": 5.87, "activity change (mCherry)": "3.25% (inactive)"}, {"smiles": "C[C@@H]1CCCCO[C@@H](CN(C)Cc2ccc3c(c2)OCO3)[C@H](C)CN([C@@H](C)CO)C(=O)c2cc(NS(C)(=O)=O)ccc2O1", "activity change (Venus)": 5.91, "activity change (mCherry)": "-0.705% (inactive)"}, {"smiles": "COc1ccc2c3c(n(C)c2c1)[C@H](CO)N(CC1CCOCC1)CC31CCN(C(C)=O)CC1", "activity change (Venus)": 11, "activity change (mCherry)": "17.4% (inactive)"}, {"smiles": "CN(C)CC(=O)Nc1ccc2c(c1)[C@@H]1C[C@H](CC(=O)NCc3ccc(Cl)cc3)O[C@@H](CO)[C@@H]1O2", "activity change (Venus)": 5.77, "activity change (mCherry)": "-4.73% (inactive)"}, {"smiles": "COc1ccc2c3c([nH]c2c1)[C@@H](CO)N(C(=O)c1ccc(F)cc1)CC31CCN(C(=O)Nc2ccc(F)cc2)CC1", "activity change (Venus)": -2.47, "activity change (mCherry)": "1.1% (inactive)"}, {"smiles": "C[C@H](CO)N1C[C@H](C)[C@H](CN(C)Cc2cccc(F)c2)Oc2ncc(C#CCN(C)C)cc2C1=O", "activity change (Venus)": -6.38, "activity change (mCherry)": "-10.3% (inactive)"}, {"smiles": "COc1ccc(S(=O)(=O)N[C@@H]2CC[C@@H](CC(=O)NCCc3ccccc3)O[C@@H]2CO)cc1", "activity change (Venus)": -2.59, "activity change (mCherry)": "3.47% (inactive)"}, {"smiles": "O=C(NCC[C@@H]1CC[C@@H](NS(=O)(=O)c2ccc(Cl)cc2)[C@@H](CO)O1)c1ccccc1F", "activity change (Venus)": -4.89, "activity change (mCherry)": "-8.02% (inactive)"}, {"smiles": "COc1ccc(S(=O)(=O)Nc2ccc3c(c2)C(=O)N([C@@H](C)CO)C[C@H](C)[C@@H](CN(C)C(=O)c2ccccc2)OCCCC[C@H](C)O3)cc1", "activity change (Venus)": -18.1, "activity change (mCherry)": "-21.6% (inactive)"}, {"smiles": "CC(C)NC(=O)N1Cc2cc(C(=O)NCC(F)(F)F)nc(-c3cccc(-c4cc5ccccc5o4)c3)c2[C@@H]1CCO", "activity change (Venus)": -13.3, "activity change (mCherry)": "-16.3% (inactive)"}, {"smiles": "C[C@@H]1CN([C@@H](C)CO)C(=O)Cc2cc(NS(=O)(=O)c3cccs3)ccc2O[C@H]1CN(C)S(=O)(=O)c1ccc(F)cc1", "activity change (Venus)": 4.55, "activity change (mCherry)": "-5.12% (inactive)"}, {"smiles": "CO[C@@H]1CN(C)C(=O)c2cc(NC(=O)C3CC3)ccc2OC[C@H](C)N(C(=O)CN(C)C)C[C@H]1C", "activity change (Venus)": -3.17, "activity change (mCherry)": "-2.47% (inactive)"}, {"smiles": "O=C(C[C@@H]1CC[C@H](NC(=O)Nc2ccc3c(c2)OCO3)[C@H](CO)O1)NCc1ccccc1", "activity change (Venus)": 14.1, "activity change (mCherry)": "19.4% (inactive)"}, {"smiles": "C=CCOC(=O)C1=C[C@@H](c2ccccc2)C[C@@H](OCc2ccc(CO)cc2)O1", "activity change (Venus)": -3.63, "activity change (mCherry)": "2.64% (inactive)"}, {"smiles": "O=C(C1CCCC1)N1CC(=O)N2[C@@H](CO)[C@@H](c3ccc(-c4cccnc4)cc3)[C@@H]2C1", "activity change (Venus)": -4.04, "activity change (mCherry)": "-5.69% (inactive)"}, {"smiles": "Cc1ccccc1-c1cnc2c(c1)C(=O)N([C@H](C)CO)C[C@@H](C)[C@H](CN(C)C(=O)c1cccnc1)O2", "activity change (Venus)": -1.16, "activity change (mCherry)": "-1.67% (inactive)"}, {"smiles": "CN(C)C(=O)c1ccc(-c2ccc(C3[C@H]4CNC[C@@H]3N4C(=O)Nc3cc(F)ccc3F)cc2)cc1", "note": "(some centres undefined)", "activity change (Venus)": 3.11, "activity change (mCherry)": "14.7% (inactive)"}, {"smiles": "O=C(C1CCCCC1)N1CC2(C1)[C@H](c1ccccc1)[C@@H](CO)N2CCC(F)(F)F", "activity change (Venus)": -3.18, "activity change (mCherry)": "-9.06% (inactive)"}, {"smiles": "CC(=O)Nc1ccc2c(c1)C(=O)N(C)[C@H]1CC[C@@H](CC(=O)NCC3CC3)O[C@H]1CO2", "activity change (Venus)": 11.1, "activity change (mCherry)": "7.92% (inactive)"}, {"smiles": "CCC(=O)N(C)C[C@@H]1Oc2ncc(/C=C/c3ccccc3)cc2C(=O)N([C@@H](C)CO)C[C@H]1C", "activity change (Venus)": 1.22, "activity change (mCherry)": "12.1% (inactive)"}, {"smiles": "O=C(O)C[C@H]1C=C[C@@H](NC(=O)Nc2cc(F)ccc2F)[C@@H](CO)O1", "activity change (Venus)": 9.94, "activity change (mCherry)": "8.15% (inactive)"}, {"smiles": "COCC(=O)N(C)C[C@H]1Oc2cc(C#C[C@@H](C)O)ccc2S(=O)(=O)N([C@@H](C)CO)C[C@@H]1C", "activity change (Venus)": -7.76, "activity change (mCherry)": "2.13% (inactive)"}, {"smiles": "CCC(=O)N(C)C[C@@H]1Oc2cc(-c3ccc(C#N)cc3)ccc2S(=O)(=O)N([C@@H](C)CO)C[C@@H]1C", "activity change (Venus)": 0.0371, "activity change (mCherry)": "-1.36% (inactive)"}, {"smiles": "COc1ccc2c3c(n(C)c2c1)[C@@H](CO)N(S(C)(=O)=O)CC31CCN(C(=O)C2CCC2)CC1", "activity change (Venus)": -12.1, "activity change (mCherry)": "-2.22% (inactive)"}, {"smiles": "CC(C)C#Cc1cnc2c(c1)C(=O)N([C@H](C)CO)C[C@H](C)[C@@H](CN(C)C(=O)Nc1cc(F)ccc1F)O2", "activity change (Venus)": -6.46, "activity change (mCherry)": "-3.74% (inactive)"}, {"smiles": "COc1ccccc1NC(=O)N1C[C@@H](O)COC[C@H]2O[C@@H](CC(=O)NCc3ccccc3)CC[C@@H]21", "activity change (Venus)": -3.27, "activity change (mCherry)": "-5.93% (inactive)"}, {"smiles": "Cc1cccc(-c2ccc([C@@H]3[C@H]4CN(C(=O)c5ccccc5)CC(=O)N4[C@H]3CO)cc2)c1", "activity change (Venus)": -26.3, "activity change (mCherry)": "-24.1% (inactive)"}, {"smiles": "CCCN1C[C@H](C)[C@@H](OC)CN(C)C(=O)c2ccc(NC(=O)C3CCOCC3)cc2OC[C@@H]1C", "activity change (Venus)": 5.44, "activity change (mCherry)": "13.4% (inactive)"}, {"smiles": "C[C@H]1CN([C@@H](C)CO)C(=O)CCCn2nncc2CO[C@@H]1CN(C)C(=O)Nc1ccc(N2CCN(C)CC2)cc1", "activity change (Venus)": 3.05, "activity change (mCherry)": "3.06% (inactive)"}]}]}
